# Source: PubChem BioAssay (The Scripps Research Institute Molecular Screening Center)
# DAX1 inh-1: inhibits human nuclear receptor DAX1. P51843. HEK293 Gal4-DAX1 luciferase reporter, luminescence. inhibition, % at 6.75 µM. 340,000 compounds, 0.99% hits;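 active = inhibition above the mean over all tested compounds plus 3 SD, cut at about 4.2% in these data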;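 also: 0% = DAX1-transfected cells with DMSO and 100% = empty-vector control cells with DMSO; inhibition shows as a rise in luminescence from relieved DAX1 repression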
# Target sequence (P51843 207-470 limits assumed): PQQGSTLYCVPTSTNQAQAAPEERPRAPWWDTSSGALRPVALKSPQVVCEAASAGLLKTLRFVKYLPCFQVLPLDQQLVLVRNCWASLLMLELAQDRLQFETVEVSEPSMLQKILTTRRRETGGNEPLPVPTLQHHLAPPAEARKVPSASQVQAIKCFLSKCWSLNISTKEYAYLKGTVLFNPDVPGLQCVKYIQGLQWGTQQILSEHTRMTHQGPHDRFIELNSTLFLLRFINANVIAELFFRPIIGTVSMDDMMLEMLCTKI
# hgDAF12 agonist: activates the H. glycines DAF-12 receptor ligand-binding domain; HEK293 GAL4-hgDAF12 UAS-luciferase reporter, agonist luminescence; normalized to butyrate control; 370,000 compounds, 1.8% hits; activation, % at 6.8 µM;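 active = activation above a cutoff set at the mean of all screened compounds plus 3 SD, cut at about 10% in these data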;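 also: 0% = DMSO wells and 100% = sodium butyrate wells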
# DAX1 inh-2: inhibitors of DAX1 repression of SF-1 activated StAR promoter; HEK293T StAR-luciferase reporter, SF-1/DAX-1 repression relief; 370,000 compounds, 1.1% hits; AID 652010; inhibition, % at 6.8 µM;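 active = inhibition above the mean over all tested compounds plus 3 SD, cut at about 3.6% in these data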;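 also: 0% = DAX-1 cells with DMSO and 100% = cells lacking DAX-1 with DMSO; higher inhibition means more luminescence from relief of DAX-1 repression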
# hcDAF-12 act: activates DAF-12 receptor from parasite H. contortus; 370,000 compounds, 1.4% hits; AID 652067; activation, % at 6.8 µM; HEK293 hcDAF-12 lit1-tk-luc reporter, luminescence; 0% DMSO, 100% Δ7-dafachronic acid;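 active = activation above the mean of all tested compounds plus 3 SD, cut at about 5.5% in these data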;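 also: 100% = response to 3 µM Δ7-dafachronic acid high control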
# ssDAF-12 act: S. stercoralis DAF-12 activation, primary screen; HEK293 ssDAF-12/GRIP1 lit1-tk-luc reporter, luminescence; % of 3 µM dafachronic acid response; activation, % at 6.8 µM; 370,000 compounds, 1% hits;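 active = activation above the mean over all tested compounds plus 3 SD, cut at about 0.9% in these data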;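 also: 0% = DMSO-only wells and 100% = 3 µM delta7-dafachronic acid wells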
# DAX1 inh confirm: confirmation of human DAX1 (NR0B1) inhibitors; inhibition, % at 6.8 µM; 2,400 compounds, 87% hits; HEK293T StAR-promoter luciferase reporter, SF-1/DAX-1 repression; shares compounds with DAX1 inh-2;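 active = inhibition above the average of every tested compound plus 3 SD, cut at about 3.8% in these data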;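 also: 0% = DAX-1 cells with DMSO and 100% = no DAX-1 control cells with DMSO; active compounds raise luminescence by relieving repression of the StAR reporter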
# SF1 mutant ctr: counter-screen for DAX1 inhibitors: nonselective inhibitors with SF-1 AF2 mutant; 2,400 compounds, 78% hits; inhibition, % at 6.8 µM; HEK293 StAR-luciferase, luminescence; shares compounds with DAX1 inh-2;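 active = inhibition above the mean of all tested compounds plus 3 SD, cut at about 3% in these data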;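 also: 0% = DAX-1 transfected cells with DMSO and 100% = cells without DAX-1 with DMSO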
# LXRb hcDAF ctr: LXR-beta agonism as hcDAF-12 counter-screen; shares compounds with hcDAF-12 act; HEK293 Gal4-LXR tk-luc reporter, luminescence, 24 h; normalized: DMSO 0%, positive control 100%; activation, % at 6.8 µM; 3,400 tested, under 10 active;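 active = mean percent activation of the reporter above a cutoff set as the average over tested compounds plus their standard deviation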
# Target sequence (P55055 whole entry, looked up, the tested form may be a part): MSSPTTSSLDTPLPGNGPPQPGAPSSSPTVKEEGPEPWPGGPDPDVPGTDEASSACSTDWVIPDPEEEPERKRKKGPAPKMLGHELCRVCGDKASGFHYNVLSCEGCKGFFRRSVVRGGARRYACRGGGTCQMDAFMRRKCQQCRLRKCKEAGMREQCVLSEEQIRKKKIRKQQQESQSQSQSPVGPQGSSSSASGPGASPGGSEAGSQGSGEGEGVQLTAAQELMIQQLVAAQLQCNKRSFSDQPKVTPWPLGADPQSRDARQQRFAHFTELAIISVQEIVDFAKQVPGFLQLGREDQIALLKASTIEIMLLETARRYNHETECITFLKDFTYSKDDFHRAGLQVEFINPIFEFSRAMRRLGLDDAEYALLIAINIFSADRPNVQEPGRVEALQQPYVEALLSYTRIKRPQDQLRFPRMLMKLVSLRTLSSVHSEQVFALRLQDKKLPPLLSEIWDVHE
# hcDAF12 ag: confirmation of H. contortus DAF-12 agonists | AID 743032 | activation, % at 6.8 µM | shares compounds with hcDAF-12 act | HEK293 hcDAF-12 lit1-tk-luc reporter, luminescence; % of Δ7-dafachronic acid response | 3,400 compounds, 61% hits;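 active = mean activation across triplicate tests above the threshold derived from the earlier primary screen, cut at about 5.5% in these data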;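 also: 0% = DMSO only wells and 100% = 3 µM Δ7-dafachronic acid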
# An asterisk follows results filed as active; · = no result shown. Compounds with a hit are over-represented: about 4.1% of the library has one in this group of screens.
SMILES,DAX1 inh-1,hgDAF12 agonist,DAX1 inh-2,hcDAF-12 act,ssDAF-12 act,DAX1 inh confirm,SF1 mutant ctr,LXRb hcDAF ctr,hcDAF12 ag
COc1ccc(-n2nc3cc(C)c(N)c(Br)c3n2)cc1,3.4,14.0*,5.2*,19.8*,3.2*,10.5*,4.8*,1.6,17.3*
COCC(=O)N1CCC(c2nc3ccccc3[nH]2)CC1,0.8,2.9,1.4,0.2,-0.5,·,·,·,·
Cc1ccnc(NC(=O)c2cc3ccccc3o2)c1,-3.3,0.5,2.5,3.7,-0.7,·,·,·,·
O=C(NCC1CCCO1)Nc1cccc(Cl)c1 (stereo unspecified),0.2,1.4,0.8,-0.3,-0.8,·,·,·,·
CC1CC(C)CN(C(=O)Cc2c(C(=O)O)[nH]c3ccc(Cl)cc23)C1 (stereo unspecified),1.1,0.7,0.1,0.0,-0.9,·,·,·,·
CCc1ccc(NC(=O)c2noc3c2CCC3)cc1,-1.6,12.1*,5.7*,9.3*,1.4*,21.2*,7.9*,1.9,14.3*
Cc1ccc(NC(=O)Nc2cccs2)nc1,2.4,9.1,0.5,0.1,-0.4,·,·,·,·
CC(C)Oc1cccc(C(=O)Nc2ccc(Br)cc2F)c1,4.7*,17.2*,6.6*,7.4*,-0.1,15.2*,8.4*,1.2,4.0
CC(=O)Nc1ccc(NC(=O)CSc2nnc(NC(=O)c3cccc(F)c3)s2)cc1,-0.6,8.8,7.5*,11.6*,1.1*,4.6*,4.6*,0.2,3.6
NC(=O)c1c(NC(=O)c2cc3ccccc3o2)sc2c1CCC2,3.2,12.8*,4.8*,9.9*,1.9*,14.4*,7.6*,1.7,15.0*
CCCCOCC1CN(CCCC)S(=O)(=O)c2c(F)cccc2O1 (stereo unspecified),·,0.5,-0.8,-1.0,-1.0,·,·,·,·
Cc1ccc(C(=O)Nc2nccs2)cc1,2.1,12.3*,6.6*,12.3*,2.4*,10.0*,6.4*,1.2,13.9*
N/C(=N\OC(=O)c1ccc(Br)o1)c1ccccn1,1.1,10.3,9.4*,8.3*,0.7,14.6*,6.2*,0.8,2.6
Nc1ccccc1C=C1Cc2ccccc2C1=O,2.5,21.6*,7.7*,13.0*,3.2*,17.0*,7.4*,1.3,10.7*
Cc1ccc2nc(Cl)c(/C=N/Nc3ccc(C(=O)O)cc3)cc2c1,-0.4,24.8*,11.3*,15.4*,3.0*,24.9*,8.6*,2.5,16.4*
CCN(C(=O)c1cccc(S(=O)(=O)N2CCCCC2)c1)C1CCS(=O)(=O)C1 (stereo unspecified),-1.0,-0.8,0.6,-0.9,-0.4,·,·,·,·
COc1cccc(NC(=O)Nc2nccc(C)n2)c1,-1.7,13.1*,5.0*,8.1*,-0.2,12.6*,5.3*,1.4,3.6
CC(=O)Nc1ccc2c(c1)C(=Nc1ccccc1)c1ccccc1-2,0.7,1.7,-1.4,-1.7,-1.0,·,·,·,·
CCc1ccc(NCc2nc3ccccc3c(=O)[nH]2)cc1,-0.3,15.1*,5.1*,11.0*,2.4*,14.3*,9.3*,0.7,7.6*
CCc1ccc(NC(=O)C(C)OC(=O)C2CCN(c3ccc(C(F)(F)F)cn3)CC2)cc1 (stereo unspecified),0.3,2.1,0.4,0.0,-1.4,·,·,·,·
CC(=O)Oc1ccc2c(=O)c(Oc3ccccc3[N+](=O)[O-])coc2c1,-0.4,-4.4,-0.9,-1.1,-1.5,·,·,·,·
Cc1ccc(C(=O)N=c2sccn2C)cc1C,1.0,12.5*,10.2*,13.6*,1.6*,11.4*,7.2*,1.4,11.5*
CC(C)(C)c1ccc(/C=N/NC(=O)c2ccccn2)cc1,-1.5,13.0*,11.5*,7.2*,0.2,13.8*,6.2*,1.9,9.5*
Cc1ccc(SCc2cn3c(C)csc3n2)cc1,-0.4,11.9*,5.2*,8.0*,0.8,17.1*,7.0*,1.8,7.8*
N#C/C(=C(\O)Cc1ccccc1)c1nc2ccccc2[nH]1,1.5,0.5,-0.6,-0.7,-0.9,·,·,·,·
SMILES,DAX1 inh-1,hgDAF12 agonist,DAX1 inh-2,hcDAF-12 act,ssDAF-12 act,DAX1 inh confirm,SF1 mutant ctr,LXRb hcDAF ctr,hcDAF12 ag
O=C(O)c1cccc(N/N=C/c2cccs2)c1,-4.7,17.2*,7.2*,13.3*,1.5*,13.6*,6.3*,2.1,17.2*
Cc1ccc(C(=O)N/C(=C/c2cccs2)C(=O)NCc2ccco2)cc1,-1.4,-1.4,-0.4,-0.3,-2.0,·,·,·,·
N/C(=N\OC(=O)c1cccc(F)c1)c1ccccn1,-1.1,8.6,10.6*,8.2*,0.4,11.5*,5.2*,1.0,4.9
Cc1cccc(NC(=O)CSc2nc(=O)n3ccccc3n2)c1C,1.1,-0.4,-1.3,1.0,-0.9,·,·,·,·
COc1ccc(Cl)c(OC)c1C(=O)NC(=O)Nc1c(F)cc(F)cc1F,·,1.9,-0.1,0.9,-1.1,·,·,·,·
CN(C)CCN(C(=O)c1cccs1)c1nc2cc3c(cc2s1)OCCO3,1.1,4.2,5.1*,7.0*,1.4*,4.7*,5.0*,0.5,1.6
CC(C)(C)Cc1nnc(NC(=O)c2ccc3c(c2)OCO3)s1,-1.5,4.5,0.6,-0.6,-0.5,·,·,·,·
CCOC(=O)[C@]12CCCCC/C=C\1N(Cc1ccc(OC)cc1)C(=O)[C@H]2CC(=O)NCc1ccccc1,·,2.5,0.6,-1.0,-2.0,·,·,·,·
Cc1cccc(CN2CCN(C3CN(Cc4cn(Cc5ccc(C(F)(F)F)cc5)nn4)S(=O)(=O)C3)CC2)c1 (stereo unspecified),·,-0.6,-2.5,-2.8,-1.7,·,·,·,·
CC(=O)c1ccc([C@H](O)[C@@H](C(=O)N(C)c2ccccc2)C2CC2)cc1,·,-1.3,-0.7,-1.9,-1.3,·,·,·,·
Cc1c(C(=O)N2CCC[C@H]2CO)oc2c(F)cccc12,0.9,2.1,0.6,1.1,0.2,·,·,·,·
Cc1ccc(NC(=O)C2COc3ccccc3O2)c(C)c1 (stereo unspecified),2.9,7.0,0.4,2.7,-0.6,·,·,·,·
CCCN(C(=O)c1cn(CCC)c2ccccc12)c1ccc(Oc2cccnc2)cc1,·,-1.4,-2.9,-2.8,-1.5,·,·,·,·
COc1ccc(NC(=O)Nc2nnc(-c3cccs3)s2)cc1,0.9,4.5,1.3,2.1,-0.5,·,·,·,·
O=C(O)c1cn(Cc2ccccc2Cl)c2ccc(S(=O)(=O)N3CCOCC3)cc2c1=O,0.5,1.0,1.4,-0.4,-1.5,·,·,·,·
Cc1ccc(-c2noc(-c3cccs3)n2)cc1,3.2,16.3*,6.2*,8.9*,0.5,16.4*,11.1*,2.2,15.5*
